Active and inactive are the calls of the source. The calls were made as follows: active = hit-call score of the fitted dose curve at least 0.9, where 1 is the maximum; inactive = score below 0.9.
Experiments:
[1] = target: Bile acid receptor (Homo sapiens) (UniProt Q96RI1); test: ATG_IR1_CIS: Attagene CIS-FACTORIAL HepG2 Assay for human Nuclear Receptor Subfamily 1 Group H Member 4 (NR1H4), IR1 submotif (AID 2282946); conditions: IR1 reporter transcription, actives raise or lower the signal
In short: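 Transient MRTU transfection, HepG2; 24 h dosing; RNA → RT-PCR → 6-FAM primer extension → HpaI digest → capillary electrophoresis fluorescence. Gain/loss of signal fitted relative to DMSO.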

[2] = ATG_GRE_CIS: Attagene CIS-FACTORIAL HepG2 Assay for human Glucocorticoid Response Elements (GRE) (AID 2282947); conditions: HepG2 GRE cis-reporter, Attagene multiplex mRNA; actives raise or lower the signal
In short: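 HepG2 cells transiently transfected with multiple cis-promoter reporter units measure endogenous TF activity; 24 h compound exposure. Reporter mRNA quantified by RT-PCR, FAM labelling, HpaI digestion and capillary electrophoresis; bidirectional fit vs DMSO baseline.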

[3] = ATG_ISRE_CIS: Attagene CIS-FACTORIAL HepG2 Assay for human Interferon Regulatory Factor 1 (IRF1) binding to an Interferon-Stimulated Response Element (ISRE) (AID 2282948); conditions: HepG2 ISRE cis-reporter (Attagene), mRNA transcription readout; actives raise or lower the signal
In short: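 Quantitation relies on labelled RT-PCR fragments separated by capillary electrophoresis. Human HepG2 cells bearing cis-promoter reporter constructs were treated 24 h; DMSO served as baseline for bidirectional fitting.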

[4] = ATG_M_32_CIS: Attagene CIS-FACTORIAL HepG2 Assay for M32 Transcription Factor (Internal Marker) (AID 2282949); conditions: HepG2 Attagene cis-factorial M32 reporter, mRNA; actives raise or lower the signal;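 also: background control marker of the multiplexed CIS panel rather than a real target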
In short: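 Following 24 h chemical exposure of HepG2 cells transiently expressing cis-promoter reporter constructs, reporter transcript levels were determined by RT-PCR with fluorescent labelling and capillary electrophoresis, then fitted bidirectionally against DMSO.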

[5] = ATG_M_06_CIS: Attagene CIS-FACTORIAL HepG2 Assay for M06 Transcription Factor (Internal Marker) (AID 2282950); conditions: HepG2 Attagene CIS-FACTORIAL M06 internal marker reporter; actives raise or lower the signal
In short: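 HepG2 cells transiently transfected with cis-regulated multiple reporter transcription units were exposed to chemical for 24 h; reporter mRNA was quantified by RT-PCR, 6-FAM primer labelling, HpaI digestion and capillary electrophoresis, fitted bidirectionally against DMSO.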

[6] = target: Hypoxia-inducible factor 1-alpha (Homo sapiens) (UniProt Q16665); test: ATG_HIF1a_CIS: Attagene CIS-FACTORIAL HepG2 Assay for human Hypoxia Inducible Factor 1 (HIF1A) (AID 2282951); conditions: HepG2 Attagene cis-factorial HIF1a reporter transcription; actives raise or lower the signal
Sequence of Hypoxia-inducible factor 1-alpha (Homo sapiens) (Q16665 whole entry, looked up): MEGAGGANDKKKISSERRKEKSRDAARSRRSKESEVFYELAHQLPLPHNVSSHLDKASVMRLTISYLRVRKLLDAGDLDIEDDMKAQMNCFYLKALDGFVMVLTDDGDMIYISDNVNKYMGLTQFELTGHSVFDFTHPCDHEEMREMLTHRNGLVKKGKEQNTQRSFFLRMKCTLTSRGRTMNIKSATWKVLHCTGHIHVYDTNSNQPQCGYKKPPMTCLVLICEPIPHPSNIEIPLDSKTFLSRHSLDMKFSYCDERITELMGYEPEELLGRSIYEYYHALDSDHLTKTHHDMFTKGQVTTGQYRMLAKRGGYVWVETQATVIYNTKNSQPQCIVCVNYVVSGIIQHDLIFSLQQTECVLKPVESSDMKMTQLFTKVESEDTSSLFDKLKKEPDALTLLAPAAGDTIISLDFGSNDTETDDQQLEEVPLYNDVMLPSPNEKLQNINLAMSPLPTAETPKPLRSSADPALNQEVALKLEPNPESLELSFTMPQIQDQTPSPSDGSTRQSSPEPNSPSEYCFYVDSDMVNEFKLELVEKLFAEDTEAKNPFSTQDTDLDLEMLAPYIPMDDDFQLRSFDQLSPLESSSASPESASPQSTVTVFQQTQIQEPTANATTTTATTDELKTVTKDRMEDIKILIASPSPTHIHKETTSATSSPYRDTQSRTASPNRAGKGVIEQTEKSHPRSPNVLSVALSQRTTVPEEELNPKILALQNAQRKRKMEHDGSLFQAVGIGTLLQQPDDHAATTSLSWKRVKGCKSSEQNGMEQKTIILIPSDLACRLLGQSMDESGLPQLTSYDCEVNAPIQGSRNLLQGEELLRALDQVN
In short: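 RT-PCR/capillary electrophoresis fluorescence readout of reporter transcripts from endogenous-TF-driven cis elements in transfected HepG2 cells, 24 h exposure; activity fitted in both directions against DMSO controls.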

[7] = target: Heat shock factor protein 1 (Homo sapiens) (UniProt Q00613); test: ATG_HSE_CIS: Attagene CIS-FACTORIAL HepG2 Assay for human Heat Shock Transcription Factor 1 (HSE) (AID 2282953); conditions: HepG2 HSE cis-reporter, Attagene RNA transcription; actives raise or lower the signal
Sequence of Heat shock factor protein 1 (Homo sapiens) (Q00613 whole entry, looked up): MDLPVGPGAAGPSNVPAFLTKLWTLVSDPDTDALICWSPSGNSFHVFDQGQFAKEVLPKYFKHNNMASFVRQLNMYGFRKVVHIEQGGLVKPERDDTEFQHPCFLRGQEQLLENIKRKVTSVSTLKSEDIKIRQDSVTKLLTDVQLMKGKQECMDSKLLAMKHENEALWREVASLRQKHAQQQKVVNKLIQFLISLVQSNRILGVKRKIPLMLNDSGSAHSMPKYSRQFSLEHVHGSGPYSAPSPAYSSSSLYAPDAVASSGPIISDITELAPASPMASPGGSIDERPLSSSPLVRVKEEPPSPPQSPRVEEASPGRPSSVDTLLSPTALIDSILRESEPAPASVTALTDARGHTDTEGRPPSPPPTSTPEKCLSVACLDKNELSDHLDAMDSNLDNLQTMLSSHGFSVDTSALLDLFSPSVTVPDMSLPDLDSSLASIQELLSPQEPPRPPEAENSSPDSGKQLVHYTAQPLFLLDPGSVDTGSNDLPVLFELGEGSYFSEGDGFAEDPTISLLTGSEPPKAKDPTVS
In short: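 HepG2 cells transiently transfected with multiple reporter transcription units under cis-regulatory promoter control, measuring endogenous transcription factor activity. After 24 h chemical exposure, reporter mRNA quantified by RT-PCR, fluorescent labelling, HpaI digestion and capillary electrophoresis; bidirectional fit versus DMSO.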

[8] = ATG_MRE_CIS: Attagene CIS-FACTORIAL HepG2 Assay for human Metal Responsive Element (MRE) (AID 2282954); conditions: HepG2 MRE cis-reporter transcription, Attagene multiplex; actives raise or lower the signal
In short: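 HepG2 cells transiently transfected with multiple cis-element reporter units measure endogenous MTF1-driven transcription. After 24 h compound exposure, reporter mRNA is quantified by RT-PCR with 6-FAM labelling, HpaI digestion and capillary electrophoresis; bidirectional fits versus DMSO.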

[9] = target: Paired box protein Pax-6 (Homo sapiens) (UniProt P26367); test: ATG_Pax6_CIS: Attagene CIS-FACTORIAL HepG2 Assay for human Paired Box 6 (PAX6) (AID 2282956); conditions: HepG2 CIS-FACTORIAL PAX6 reporter transcription, RNA readout; actives raise or lower the signal
Sequence of Paired box protein Pax-6 (Homo sapiens) (P26367 whole entry, looked up): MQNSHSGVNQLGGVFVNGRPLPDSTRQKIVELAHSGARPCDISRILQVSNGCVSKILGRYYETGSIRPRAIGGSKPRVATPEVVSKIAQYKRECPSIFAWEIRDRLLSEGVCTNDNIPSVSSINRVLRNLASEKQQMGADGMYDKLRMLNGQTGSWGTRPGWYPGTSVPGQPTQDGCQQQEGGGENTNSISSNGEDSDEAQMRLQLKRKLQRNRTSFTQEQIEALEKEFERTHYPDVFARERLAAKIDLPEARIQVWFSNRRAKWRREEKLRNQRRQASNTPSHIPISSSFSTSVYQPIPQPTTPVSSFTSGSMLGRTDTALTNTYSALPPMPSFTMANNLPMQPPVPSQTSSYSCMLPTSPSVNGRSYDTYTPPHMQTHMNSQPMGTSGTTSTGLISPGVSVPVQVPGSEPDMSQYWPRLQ
In short: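 After twenty-four hours of chemical exposure, transfected HepG2 cells are harvested for RNA. Cis-promoter reporter transcripts are amplified, fluorescently labelled and sized by capillary electrophoresis, with gain and loss of signal scored against DMSO.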

[10] = ATG_PXRE_CIS: Attagene CIS-FACTORIAL HepG2 Assay for human Pregnane X Receptor Element (PXRE) (AID 2282957); conditions: HepG2 Attagene CIS-FACTORIAL PXRE reporter, mRNA; actives raise or lower the signal
In short: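 Transiently transfected HepG2 cells were dosed and incubated for 24 h. RNA was then isolated, DNase-treated, reverse-transcribed and reporter sequences amplified. Labeled, HpaI-digested fragments were quantified by capillary electrophoresis against DMSO.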

[11] = ATG_PPRE_CIS: Attagene CIS-FACTORIAL HepG2 Assay for human Peroxisome Proliferator-activated Response Element (PPRE) (AID 2282958); conditions: HepG2 PPRE cis-element reporter, Attagene transcription factor profiling; actives raise or lower the signal
In short: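 Read-out: fluorescent reporter mRNA fragments resolved by capillary electrophoresis after RT-PCR. HepG2 cells carried transiently transfected PPRE-driven cis reporter constructs and were dosed for 24 h; gain or loss of signal fitted relative to DMSO.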

[12] = ATG_RORE_CIS: Attagene CIS-FACTORIAL HepG2 Assay for human RAR-related Orphan Receptor Element (RORE) (AID 2282959); conditions: HepG2 Attagene cis-factorial RORE reporter, mRNA; actives raise or lower the signal
In short: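 Readout: fluorescent reporter mRNA by RT-PCR plus capillary electrophoresis, 24 h after dosing transfected HepG2 cells. Endogenous transcription factor activity on a cis promoter element is measured. Gain or loss of signal fitted against DMSO.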

[13] = ATG_Sox_CIS: Attagene CIS-FACTORIAL HepG2 Assay for human SRY-box transcription factor (SOX) (AID 2282960); conditions: HepG2 Attagene cis-factorial SOX reporter, mRNA; actives raise or lower the signal
In short: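 Read-out: fluorescent RT-PCR products of SOX1-linked reporter transcripts resolved by capillary electrophoresis, fitted bidirectionally against DMSO. Transiently transfected HepG2 cells, 24 h after chemical exposure, endogenous transcription factor activity.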

[14] = target: Transcription factor Sp1 (Homo sapiens) (UniProt P08047); test: ATG_Sp1_CIS: Attagene CIS-FACTORIAL HepG2 Assay for human Specificity Protein 1 (Sp1) (AID 2282961); conditions: HepG2 Sp1 cis-reporter transcription, actives raise or lower the signal
Sequence of Transcription factor Sp1 (Homo sapiens) (P08047 whole entry, looked up): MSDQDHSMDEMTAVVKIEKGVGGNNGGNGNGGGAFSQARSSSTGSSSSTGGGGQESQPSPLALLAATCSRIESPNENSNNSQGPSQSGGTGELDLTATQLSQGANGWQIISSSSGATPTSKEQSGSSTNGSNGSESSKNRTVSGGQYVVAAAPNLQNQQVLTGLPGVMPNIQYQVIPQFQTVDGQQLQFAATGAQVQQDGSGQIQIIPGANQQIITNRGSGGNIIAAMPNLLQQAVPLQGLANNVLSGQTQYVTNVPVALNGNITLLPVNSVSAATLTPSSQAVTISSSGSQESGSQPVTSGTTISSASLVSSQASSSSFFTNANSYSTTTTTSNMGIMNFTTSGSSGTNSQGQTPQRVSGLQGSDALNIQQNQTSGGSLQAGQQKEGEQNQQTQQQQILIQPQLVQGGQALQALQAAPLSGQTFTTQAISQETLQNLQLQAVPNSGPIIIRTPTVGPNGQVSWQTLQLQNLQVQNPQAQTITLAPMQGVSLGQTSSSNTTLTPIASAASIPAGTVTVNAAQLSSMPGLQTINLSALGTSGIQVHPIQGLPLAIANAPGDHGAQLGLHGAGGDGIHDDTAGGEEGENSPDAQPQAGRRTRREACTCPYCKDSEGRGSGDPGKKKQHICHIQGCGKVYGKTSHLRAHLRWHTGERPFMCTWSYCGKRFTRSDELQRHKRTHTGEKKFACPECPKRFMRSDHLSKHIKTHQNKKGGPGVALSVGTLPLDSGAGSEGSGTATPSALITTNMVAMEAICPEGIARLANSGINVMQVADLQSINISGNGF
In short: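 Read-out: fluorescence of 6-FAM-labeled, HpaI-digested RT-PCR products separated by capillary electrophoresis. HepG2 cells carried transfected cis-element reporter units and were exposed to chemicals for 24 h; gain or loss of signal fitted relative to DMSO.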

[15] = ATG_SREBP_CIS: Attagene CIS-FACTORIAL HepG2 Assay for human Sterol Regulatory Element Binding (SREBP) (AID 2282962); conditions: HepG2 Attagene cis-factorial SREBP reporter, mRNA; actives raise or lower the signal
In short: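 Twenty-four hours after chemical dosing of transfected HepG2 cultures, reporter RNA was converted to cDNA, amplified, end-labelled with 6-FAM and resolved by capillary electrophoresis. Responses were fitted relative to DMSO.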

[16] = target: Signal transducer and activator of transcription 3 (Homo sapiens) (UniProt P40763); test: ATG_STAT3_CIS: Attagene CIS-FACTORIAL HepG2 Assay for human Signal Transducer and Activator of Transcription 3 (STAT3) (AID 2282963); conditions: HepG2, Attagene cis-factorial STAT3 reporter transcription; actives raise or lower the signal
Sequence of Signal transducer and activator of transcription 3 (Homo sapiens) (P40763 whole entry, looked up): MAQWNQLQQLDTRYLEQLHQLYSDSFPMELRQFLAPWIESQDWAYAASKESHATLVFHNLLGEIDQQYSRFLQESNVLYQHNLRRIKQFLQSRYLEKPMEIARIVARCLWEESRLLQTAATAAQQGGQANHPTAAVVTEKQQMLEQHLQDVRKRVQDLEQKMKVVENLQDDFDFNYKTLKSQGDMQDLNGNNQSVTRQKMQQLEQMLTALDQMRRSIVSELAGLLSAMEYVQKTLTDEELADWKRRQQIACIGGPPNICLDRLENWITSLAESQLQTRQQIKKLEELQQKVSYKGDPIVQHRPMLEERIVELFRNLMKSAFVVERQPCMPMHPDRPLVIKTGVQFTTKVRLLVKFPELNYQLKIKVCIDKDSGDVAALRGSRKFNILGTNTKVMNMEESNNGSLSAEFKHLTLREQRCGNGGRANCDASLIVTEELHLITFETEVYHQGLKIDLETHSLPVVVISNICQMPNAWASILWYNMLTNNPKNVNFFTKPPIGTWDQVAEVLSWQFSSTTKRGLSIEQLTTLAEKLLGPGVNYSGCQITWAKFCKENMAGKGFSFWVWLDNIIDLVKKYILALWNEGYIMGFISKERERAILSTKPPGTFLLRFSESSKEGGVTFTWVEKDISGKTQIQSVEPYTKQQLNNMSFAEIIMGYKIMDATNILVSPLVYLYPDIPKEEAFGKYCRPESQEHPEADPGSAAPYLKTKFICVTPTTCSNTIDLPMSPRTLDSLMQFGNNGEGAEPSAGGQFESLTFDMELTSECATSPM
In short: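 HepG2 cells transiently transfected with cis-element-driven multiple reporter transcription units; after 24 h chemical exposure, reporter mRNA measured by RT-PCR, 6-FAM primer-extension labelling, HpaI digestion and capillary electrophoresis. Bidirectional fitting versus DMSO baseline.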

[17] = target: Hepatocyte nuclear factor 6 (Homo sapiens) (UniProt Q9UBC0); test: ATG_HNF6_CIS: Attagene CIS-FACTORIAL HepG2 Assay for human Hepatocyte Nuclear Factor 6 (HNF6) (AID 2282952); conditions: HepG2 Attagene cis-factorial HNF6 reporter transcription; actives raise or lower the signal
Sequence of Hepatocyte nuclear factor 6 (Homo sapiens) (Q9UBC0 whole entry, looked up, the tested form may be a part): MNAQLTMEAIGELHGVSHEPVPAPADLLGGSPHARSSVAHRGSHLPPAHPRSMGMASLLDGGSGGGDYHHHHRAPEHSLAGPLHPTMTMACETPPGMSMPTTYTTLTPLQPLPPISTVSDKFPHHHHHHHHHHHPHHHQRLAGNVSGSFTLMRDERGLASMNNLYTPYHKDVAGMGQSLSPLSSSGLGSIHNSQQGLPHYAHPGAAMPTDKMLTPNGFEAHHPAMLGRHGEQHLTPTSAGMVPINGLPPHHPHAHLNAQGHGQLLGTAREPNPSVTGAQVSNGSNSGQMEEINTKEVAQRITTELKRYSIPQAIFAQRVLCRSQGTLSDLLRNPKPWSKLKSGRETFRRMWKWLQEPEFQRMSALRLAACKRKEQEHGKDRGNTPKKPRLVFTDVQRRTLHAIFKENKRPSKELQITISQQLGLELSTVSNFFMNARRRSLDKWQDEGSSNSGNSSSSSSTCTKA
In short: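 Reporter mRNA induction or loss in HepG2 after 24 h exposure; transient cis-MRTU transfection; fragments quantified by capillary electrophoresis; bidirectional analysis, DMSO as negative control.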

[18] = ATG_TA_CIS: Attagene CIS-FACTORIAL HepG2 Assay for human TA Basal Promoter (AID 2282964); conditions: HepG2 Attagene CIS-factorial TA basal promoter reporter; actives raise or lower the signal
In short: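 HepG2 cells transiently transfected with multiplexed cis-promoter reporter units, dosed 24 h. Reporter mRNA measured by RT-PCR, 6-FAM labelling, HpaI digestion and capillary electrophoresis; bidirectional fit versus DMSO baseline, serving as background control.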

[19] = ATG_TCF_b_cat_CIS: Attagene CIS-FACTORIAL HepG2 Assay for human T-Cell-Factor with beta-catenin (TCF/b-cat) (AID 2282965); conditions: HepG2 TCF/beta-catenin cis-reporter transcription, actives raise or lower the signal
In short: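 HepG2 cells transiently transfected with multiple cis-promoter-regulated reporter transcription units, so endogenous transcription factor activity is measured. Reporter mRNA read 24 hours after dosing by RT-PCR, fluorescent labelling and capillary electrophoresis; bidirectional fitting against DMSO.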

[20] = ATG_PBREM_CIS: Attagene CIS-FACTORIAL HepG2 Assay for human Phenobarbital-responsive Enhancer Module (PBREM) (AID 2282955); conditions: HepG2 PBREM cis-reporter, Attagene multiplexed transcription; actives raise or lower the signal
In short: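 Reporter mRNA read by RT-PCR, 6-FAM primer extension, HpaI digestion and capillary electrophoresis. Transfected HepG2 cells, 24 h compound exposure. Gain or loss of signal fitted bidirectionally relative to DMSO baseline.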

Measured: AC50

Sequence of Bile acid receptor (Homo sapiens) (Q96RI1 whole entry, looked up): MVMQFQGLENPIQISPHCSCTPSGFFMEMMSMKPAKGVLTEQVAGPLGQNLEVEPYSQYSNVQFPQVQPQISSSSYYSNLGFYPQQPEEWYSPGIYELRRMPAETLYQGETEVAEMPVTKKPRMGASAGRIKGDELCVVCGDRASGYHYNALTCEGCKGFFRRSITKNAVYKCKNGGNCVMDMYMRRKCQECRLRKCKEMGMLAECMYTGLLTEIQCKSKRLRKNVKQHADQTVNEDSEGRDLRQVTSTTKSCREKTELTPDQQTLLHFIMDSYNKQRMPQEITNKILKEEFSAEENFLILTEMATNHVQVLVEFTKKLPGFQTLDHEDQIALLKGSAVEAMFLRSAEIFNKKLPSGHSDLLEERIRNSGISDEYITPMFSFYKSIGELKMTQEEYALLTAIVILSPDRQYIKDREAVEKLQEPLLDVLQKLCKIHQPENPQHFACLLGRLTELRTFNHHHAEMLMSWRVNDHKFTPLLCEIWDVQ

COc1cc(C(C)(C)C)c(O)c(C(C)(C)C)c1
active: [1] 69.8 µM | [10] 2.09 µM
not listed: [17] | [18] | [19] | [20]
inactive: all other assays above

C=C(C)C(=O)OCCOC(=O)CC(C)=O
not listed: [4] | [11] | [12] | [13] | [20]
inactive: all other assays above

CC(CCO)CCCC(C)(C)O (configuration not stated)
not listed: [4] | [8]
inactive: all other assays above

CCCC/C=C\CCCCCCCCCC=O
not listed: [2] | [16]
inactive: all other assays above

Source: PubChem BioAssay (EPA / NIEHS)
